We go through 38 molecules from PubChem BioAssay (NCI).

SMILES strings stand for the structures. About 83,000 compounds went through this panel and 20% of them were active in at least one assay; those are over-represented in the sample as a whole.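 Treatment: one concentration, 48 hours, 96-well format. Scoring: percent growth, with anything below 10 considered active.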 Unmarked numbers belong to inactive results. Activity calls are given as the source filed them.

In the assay the test system is K-562 leukemia. The assay can be described thus: NCI-60 one-dose screen, 48 h (100 = growth as untreated, 0 = no growth, -100 = all killed). The following applies: 10 µM unless noted.
Regarding `CC(=O)c1c(C)[nH]c(-c2nc3ccc(N4CCN(C)CC4)cc3[nH]2)c1-c1ccc(N(C)C)cc1`, the growth was 21.1%.
The value for `CC(=O)c1c(C)[nH]c(-c2nc3ccc(N4CCN(C)CC4)cc3[nH]2)c1-c1ccc(OCC2CCOCC2)cc1` was 22.4%.
The value for `CC/C=C\C[C@H]1CC=C2C(=O)C=C[C@@H]2CC=CCCCC(=O)O[C@@H](CCCCC)CC=C2C(=O)C=C[C@@H]2CC=CCCCC(=O)O[C@@H](CCCCC)CC=C2C(=O)C=C[C@@H]2CC=CCCCC(=O)O[C@@H](CCCCC)CC=C2C(=O)C=C[C@@H]2CC=CCCCC(=O)O1` was 7.46% [7.9 µM] (active); that for `O=C1c2cccc3cccc(c23)C(=O)N1CC#Cc1ccc2c3c(cccc13)C(=O)N(CCN1CCNCC1)C2=O` was -15.3% (active).
Regarding `COc1ccc(NC(=O)c2ccc3c(c2)nc(-c2cc4ccccc4[nH]c2=O)n3-c2cc(C(C)(C)C)[nH]n2)cc1`, the growth was 82.4%.
The value for `CC(=O)NC1=C(C#N)C(c2ccccc2Cl)c2c(ccc3ccccc23)O1` (stereo not drawn) was 19.4%.
As for `CC(C)(C)c1[nH]nc2c1C(c1cc3ccccc3[nH]c1=O)Nc1cc(C(=O)OCc3ccccc3)ccc1N2` (stereo not drawn), the growth was 17.1%.
Regarding `CC1(C)C=CC[C@]2(C)[C@H]3CC[C@@H]4[C@H]5[C@H](C(=O)/C=C/c6cccnc6)CC[C@]5(CO)CC[C@@]4(C)[C@]3(C)CC[C@@H]12`, the growth is -29.3% (active).
Then `CC1(C)[C@@H](O)CC[C@]2(C)[C@H]3CC[C@@H]4[C@H]5[C@H](C(=O)/C=C/c6ccc(C(F)(F)F)cc6)CC[C@]5(CO)CC[C@@]4(C)[C@]3(C)CC[C@@H]12`, with 32.9%; and `N=C(N)c1ccc(S(N)(=O)=O)cc1`, with 106%; and `C=C(C)[C@@H]1CC[C@]2(C(=O)OC)CC[C@]3(C)[C@H](CC[C@@H]4[C@@](C)(CC/C(N)=N/O)[C@H](C(=C)C)CC[C@]43C)[C@@H]12`, with 86.3%.
Then `COc1ccc(-c2nc3c(c(C)nn3-c3ccc(F)cc3)c(=O)[nH]2)cc1`, with 97.1%.
The value for `CC1(C)C(=O)/C(=C\c2ccco2)C[C@]2(C)[C@H]3CC[C@@H]4[C@@H](C(=O)/C=C/c5ccco5)CC[C@@]4(C)[C@]3(C)CC[C@@H]12` was 85.6%.
Consider `CC1(C)CC[C@]2(C(=O)Nc3ccccn3)CC[C@]3(C)C(=CC[C@@H]4[C@@]5(C)C/C(=C/c6ccncc6)C(=O)C(C)(C)[C@@H]5CC[C@]43C)[C@@H]2C1`, for which the growth was 11%.
With `Cc1csc(-c2ccc3c(c2)COC3(CCCN(C)C)c2ccc(F)cc2)c1` (stereo not drawn), the growth was -19.9% (active).
On to `Cc1nc([P+](c2ccccc2)(c2ccccc2)c2ccccc2)c(Sc2sc(-c3ccccc3)nc2[P+](c2ccccc2)(c2ccccc2)c2ccccc2)o1`, for which the growth was 9.67% (active).
Consider `O=C(O[C@@H]1Cc2c(O)cc(O)cc2O[C@@H]1c1cc(O)c(O)c(O)c1)c1cc(O)c2c(c1)OCO2`, for which the growth is 91%.
The value for `Fc1ccc2c(c1)c(-c1nc(-c3c[nH]c4ncccc34)cs1)cn2CCCN1CCCCC1` was -58.8% (active).
The value for `O=P(O)(c1ccccc1)c1ccccc1I` was 93.8%; that for `COc1ccc(/C=C(\C#N)c2cc3ccccc3n2S(C)(=O)=O)cc1` was 30.8%.
Then `CN1CCN(CCOc2ccc(-c3cnc4c(-c5cccc(F)c5)cnn4c3)cc2)CC1`, with -33.6% (active).
Consider `Cc1ccc2oc(=O)cc(-c3sc(N4CCCCC4)nc3-c3ccccc3)c2c1`, for which the growth was 97.8%.
With `Cc1ccnc2c(OCc3ccccc3)cccc12`, the growth is 99.2%.
Take `N#CC1=C(N)Oc2ccc3ccccc3c2C1c1ccccc1` (stereo not drawn): the growth was 14.9%.
In the case of `CN(C)CCCCC(C(=O)CBr)(c1ccccc1)c1ccccc1`, the growth is -7.09% (active).
Then `CC(=O)O[C@H]1CC[C@]2(C)[C@H]3CC=C4[C@@H]5[C@H](C)[C@@H](C)CC[C@]5(C(=O)NCCNCCNCCN)CC[C@@]4(C)[C@]3(C)CC[C@H]2C1(C)C`, with 12%.
For `Cc1ccc(S(=O)(=O)Nc2ccc(-c3cc(-c4cccc(F)c4)c(C#N)c(N)n3)cc2)cc1`, the growth was 2.53% (active).
As to `O=C1/C(=C\c2ccc(Br)o2)SC(=S)N1CCc1ccc(O)cc1`, the growth was 65.6%.
The value for `CN(C)c1ccc(-c2ccc(-c3ccc(C(=N)N)c(F)c3)s2)cc1` was -34.3% (active).
Turning to `Cc1ccc(S(=O)(=O)Nc2ccc(-c3cc(-c4cccc(F)c4)c(C#N)c(=O)[nH]3)cc2)cc1`, the growth is 54.9%.
The value for `O=C1CN(c2ccccc2)C(=O)C1C(=O)Nc1ccc(Cl)c(Cl)c1` (stereo not drawn) was 20.1% [100 µM]; that for `CN(C)CCCC1(c2ccc(F)cc2)OCc2cc(-c3ccc(C(F)(F)F)nc3)ccc21` (stereo not drawn) was 13.5%; that for `Fc1ccc(Nc2nnc(-c3ccc(Cl)cc3)o2)cc1` was 70.6%.
As for `C=C(C)[C@@H]1CC[C@]2(/C=N/Nc3ccncc3)CC[C@]3(C)[C@H](CC[C@@H]4[C@@]5(C)CCCNC(C)(C)[C@@H]5CC[C@]43C)[C@@H]12`, the growth was 7.55% (active).
The value for `O=C1c2ccccc2NC(c2cn(-c3ccccc3)nc2-c2cccs2)N1Cc1ccccc1` (stereo not drawn) was 70.7%; that for `Cc1cccc(C)c1NCc1nc(-c2ccccc2)n[nH]1` was 100%; that for `NC(N)=N/N=C/c1ccc(-c2ccc(-c3ccc(Cl)cn3)s2)cc1` was 1.08% (active).
For `CCOC(=O)C1OC1(c1ccccc1)c1ccccc1` (stereo not drawn), the growth was 109%.
